We go through 43 compounds from PubChem BioAssay AID720706 (Broad Institute, 2013).

About 5,500 (1.6%) of roughly 350,000 compounds were called active.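 The calls were made as follows: active = significant combined selectivity score with lowered wild-type GFP, culture density cut under 30%, mutant RFP and density less affected; inactive = any of these conditions unmet.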 The entries come from a sample that favours actives as a whole.

The nature of this assay: reduced GFP signal of wild-type E. coli, primary screen, bacterial rRNA inhibitor project, GFP/RFP fluorescence, OD600, single point (AID 720706). The following applies: E. coli WT GFP vs humanized-ribosome RFP mutants, 24 h; GFP signal change (wild-type ribosome): stronger effect = lower value, DMSO median 0, no signal -100; OD600 change: measured here: OD600 growth, DMSO median 0, no signal -100; RFP signal change: measured here: RFP humanized mutant strains, DMSO median 0, no signal -100, concentration not given here.
`CCC(=O)N(C)C[C@@H]1Oc2cc(C#CCOC)ccc2S(=O)(=O)N([C@@H](C)CO)C[C@@H]1C`: the GFP signal change (wild-type ribosome) is 2.66% (inactive), the OD600 change came to 5.66% and the RFP signal change is -0.769%.
For `O=C1CN(S(=O)(=O)Cc2ccccc2)C[C@@H]2[C@@H](c3ccc(C#Cc4cccc(F)c4)cc3)[C@@H](CO)N12`, the GFP signal change (wild-type ribosome) is -6.58% (inactive), the OD600 change is -36.6% and the RFP signal change was 26.9%.
The corresponding values for `CCOC(=O)c1c(CC(C)C)csc1/N=C/C1=C(O)CCCC1=O` are -13.2% (inactive), -8.82% and 21.8%.
On to `COc1cccc(S(=O)(=O)N2C[C@H](O)COC[C@H]3O[C@@H](CC(=O)N4CCN(c5ccccc5)CC4)CC[C@@H]32)c1`, for which the GFP signal change (wild-type ribosome) is -6.4% (inactive), the OD600 change is -3.12% and the RFP signal change is 2.98%.
On to `C[C@H]1CN([C@@H](C)CO)C(=O)Cc2cc(NC(=O)Cc3ccccc3)ccc2O[C@H]1CN(C)S(=O)(=O)c1ccc(Cl)cc1`, for which the GFP signal change (wild-type ribosome) was 6.12% (inactive), the OD600 change is 0.505% and the RFP signal change came out at -2.09%.
Turning to `CN(C)Cc1cn(CC[C@H]2CC[C@H](NS(=O)(=O)c3ccccc3)[C@@H](CO)O2)nn1`, the GFP signal change (wild-type ribosome) was -1.38% (inactive), the OD600 change is 8.8% and the RFP signal change is -1.73%.
As for `CSc1ccccc1OCc1cc(C(=O)N(C)CCc2c(C)n[nH]c2C)no1`, the GFP signal change (wild-type ribosome) is -27.9% (inactive), the OD600 change is -25.7% and the RFP signal change is -4.44%.
With `C[C@@H]1CN([C@H](C)CO)S(=O)(=O)c2ccc(C#CC(C)(C)O)cc2O[C@@H]1CN(C)Cc1ccccc1`, the GFP signal change (wild-type ribosome) is 1.3% (inactive), the OD600 change was -3.23% and the RFP signal change worked out at -1.75%.
Regarding `CCCNC(=O)N(C)C[C@@H]1Oc2ncc(C#CCc3ccccc3)cc2C(=O)N([C@@H](C)CO)C[C@H]1C`, the GFP signal change (wild-type ribosome) is 2.5% (inactive), the OD600 change was determined as -2.83% and the RFP signal change was -0.346%.
`COc1ccc2c3c([nH]c2c1)[C@@H](CO)N(C(=O)C1CC1)CC31CCN(Cc2nccs2)CC1`: the GFP signal change (wild-type ribosome) is -6.7% (inactive), the OD600 change was -0.445% and the RFP signal change was determined as -3.97%.
`C[C@@H]1CCCCO[C@H](CN(C)C(=O)NC2CCCCC2)[C@@H](C)CN([C@H](C)CO)C(=O)c2cc(NC(=O)CCC(F)(F)F)ccc2O1`: the GFP signal change (wild-type ribosome) was -0.169% (inactive), the OD600 change was -3.94% and the RFP signal change was -2.49%.
With `COc1ccc(-c2nc(CCNC(=O)c3ccc(Br)o3)cs2)cc1`, the GFP signal change (wild-type ribosome) is -22.8% (inactive), the OD600 change is -75.5% and the RFP signal change was -22.8%.
For `O=S(=O)(NCCOc1cccc2cccnc12)c1ccc(F)cc1`, the GFP signal change (wild-type ribosome) is -21.1% (active), the OD600 change is -16% and the RFP signal change was 1.43%.
Regarding `CN(C)CCCNC(=O)C[C@H]1CC[C@H]2[C@@H](COC[C@H](O)CN2C(=O)c2ccncc2)O1`, the GFP signal change (wild-type ribosome) was 1.62% (inactive), the OD600 change is 1.82% and the RFP signal change was -2.93%.
The corresponding values for `C[C@@H]1CCCCO[C@H](CN(C)S(=O)(=O)c2cccs2)[C@H](C)CN([C@H](C)CO)C(=O)c2cc(NC(=O)c3ccccc3)ccc2O1` are 0.541% (inactive), -5.5% and 4.83%.
Consider `CC(C)NC(=O)N(C)C[C@H]1Oc2ccc(N)cc2CC(=O)N(C)C[C@H]1C`, for which the GFP signal change (wild-type ribosome) is 1.15% (inactive), the OD600 change was 1.28% and the RFP signal change worked out at -1.08%.
The corresponding values for `O=C1C(Sc2cccc(F)c2)=C[C@@]2(O)CC[C@@H](O)[C@]1(Sc1cccc(F)c1)[C@H]2O` are -37% (active), -28.5% and -4.19%.
The corresponding values for `N#CC1=C(N)Oc2cc(N)ccc2C1c1ccccc1` (centres undefined) are 5.33% (inactive), 13.2% and 8.27%.
Take `O=C(c1ccc(F)cc1)N1CC(=O)N2[C@@H](CO)[C@H](c3ccc(C4=CCCC4)cc3)[C@@H]2C1`: the GFP signal change (wild-type ribosome) was 4.17% (inactive), the OD600 change came to 4.94% and the RFP signal change is -0.136%.
Consider `CC(C)NC(=O)Nc1ccc2c(c1)C(=O)N([C@@H](C)CO)C[C@@H](C)[C@H](CN(C)C)OCCCC[C@H](C)O2`, for which the GFP signal change (wild-type ribosome) is 4.43% (inactive), the OD600 change turned out to be 12.9% and the RFP signal change was -2.38%.
`Cc1noc(C)c1S(=O)(=O)N(C)C[C@H]1OCCCC[C@H](C)Oc2ccc(NC(=O)c3ccccc3)cc2C(=O)N([C@@H](C)CO)C[C@H]1C`: the GFP signal change (wild-type ribosome) was -1% (inactive), the OD600 change came to -0.308% and the RFP signal change amounted to 2.4%.
For `O=C(Nc1ccccc1F)N[C@H]1CC[C@@H](CCNS(=O)(=O)c2ccc(F)cc2)O[C@@H]1CO`, the GFP signal change (wild-type ribosome) was 0.53% (inactive), the OD600 change came out at -4.9% and the RFP signal change is 0.665%.
For `Cc1cc(C)c(C#N)c(SCc2[nH]nc3c2C(c2ccccc2)C(C#N)=C(N)O3)n1` (centres undefined), the GFP signal change (wild-type ribosome) was -19.3% (active), the OD600 change was -14.2% and the RFP signal change is 7.29%.
Take `Cc1ccc2nc(-c3ccc(NC(=O)CN(C)S(=O)(=O)c4ccccc4)cc3)sc2c1`: the GFP signal change (wild-type ribosome) was 6.45% (inactive), the OD600 change amounted to 6.57% and the RFP signal change worked out at -1.11%.
Take `O=C(C[C@H]1CC[C@@H]2[C@H](COC[C@H](O)CN2S(=O)(=O)c2ccccc2)O1)N1CCOCC1`: the GFP signal change (wild-type ribosome) was 6.11% (inactive), the OD600 change was 11.2% and the RFP signal change was -4.33%.
Take `CC(=O)Nc1cccc(NC(=O)c2ccc3c(c2)CCN3S(C)(=O)=O)c1`: the GFP signal change (wild-type ribosome) was -1.52% (inactive), the OD600 change turned out to be 7.81% and the RFP signal change worked out at 5.89%.
On to `NNc1nc2c(Cl)cccc2s1`, for which the GFP signal change (wild-type ribosome) was -27.1% (active), the OD600 change is -15.6% and the RFP signal change was -0.505%.
As for `CC(C(=O)NC1CCS(=O)(=O)C1)N1C(=O)/C(=C/c2ccc(Cl)cc2)SC1=S` (centres undefined), the GFP signal change (wild-type ribosome) is -21.1% (active), the OD600 change was -15.7% and the RFP signal change was 1.14%.
Regarding `CCCNC(=O)C[C@H]1CC[C@H]2[C@@H](COC[C@H](O)CN2C(=O)Nc2c(C)noc2C)O1`, the GFP signal change (wild-type ribosome) is -3% (inactive), the OD600 change turned out to be 7.33% and the RFP signal change was -4.75%.
`COc1ccc(S(=O)(=O)Nc2ccc3c(c2)C(=O)N(C)C[C@@H](OC)[C@H](C)CN(C(=O)NC(C)C)[C@H](C)CO3)cc1`: the GFP signal change (wild-type ribosome) was 2.15% (inactive), the OD600 change was found to be -6.48% and the RFP signal change is 0.485%.
With `Cc1ccnc(NC(=O)CNC(=O)c2ccccc2)c1`, the GFP signal change (wild-type ribosome) is 0.565% (inactive), the OD600 change was 1.47% and the RFP signal change is 0.604%.
Consider `COc1ccccc1OCCNc1cc(N2CCOCC2)ccc1[N+](=O)[O-]`, for which the GFP signal change (wild-type ribosome) is -27.3% (active), the OD600 change was -18.1% and the RFP signal change is -0.933%.
Consider `CSc1nc(-c2ccco2)nn1C(=O)c1ccccc1Cl`, for which the GFP signal change (wild-type ribosome) was -25.9% (active), the OD600 change is -15.3% and the RFP signal change was determined as 0.841%.
As for `Cc1ccc(S(=O)(=O)N(C)C[C@@H]2Oc3ccc(NS(=O)(=O)c4cn(C)cn4)cc3C(=O)N([C@@H](C)CO)C[C@H]2C)cc1`, the GFP signal change (wild-type ribosome) was 0.239% (inactive), the OD600 change is -1.14% and the RFP signal change turned out to be 0.319%.
With `COc1ccccc1CNC(=O)C[C@@H]1C[C@H]2c3cc(NC(=O)CN(C)C)ccc3O[C@H]2[C@@H](CO)O1`, the GFP signal change (wild-type ribosome) was 0.305% (inactive), the OD600 change was -4.08% and the RFP signal change worked out at -3.75%.
As for `O=C(C[C@@H]1CC[C@@H]2[C@H](COC[C@H](O)CN2S(=O)(=O)c2ccc(F)cc2)O1)NCc1ccc(Cl)c(Cl)c1`, the GFP signal change (wild-type ribosome) is -20.8% (inactive), the OD600 change worked out at -43.9% and the RFP signal change was found to be 0.781%.
The corresponding values for `COc1ccccc1N1CCN(C(=O)c2cc3c(-c4ccc(Cl)cc4)nn(C)c3s2)CC1` are 0.925% (inactive), 11.2% and 2.25%.
The corresponding values for `O=C(Nc1ccc(C(F)(F)F)cc1)N[C@@H]1CC[C@H](CCNC(=O)c2ccccc2F)O[C@@H]1CO` are -6.45% (inactive), -10.8% and 3.96%.
Turning to `O=S1(=O)CC(N2CCN(Cc3ccccc3F)CC2)CN1Cc1cn(Cc2ccccc2)nn1` (centres undefined), the GFP signal change (wild-type ribosome) is 15% (inactive), the OD600 change came to 11.5% and the RFP signal change was 0.47%.
The corresponding values for `COCCNc1cc(-c2ccccc2)nc2cc(-c3cccc(F)c3)nn12` are -14.8% (active), 8.3% and -4.74%.
In the case of `COc1ccc(CCNC(=O)c2cc3sccc3n2C)cc1OC`, the GFP signal change (wild-type ribosome) was -23.3% (active), the OD600 change was -13% and the RFP signal change came to -7.3%.
On to `COc1ccc(NC(=O)CN(C)C(=O)c2cc(C3CC3)nn2-c2ccccc2)cc1`, for which the GFP signal change (wild-type ribosome) was -22.4% (active), the OD600 change was -10.8% and the RFP signal change was 5.24%.
As to `CCc1noc(C)c1C(=O)OCC(=O)c1ccc(NC(=O)CC(C)C)cc1`, the GFP signal change (wild-type ribosome) is -6.83% (inactive), the OD600 change was found to be -38.8% and the RFP signal change stood at 4.13%.
